Fluorescein fluor = fluorescein region autofluorescence; Compound autofluorescence, 480/540 nm, fluorescein-equivalent; stronger effect = higher value; max fluorescein-equivalent concentration, M; hit rate 0.91% among 59,000; AID 593; in the data active = max fluorescein-equivalent concentration above about 10 nM; inconclusive = between about 1.1 nM and that limit
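Normalized response (dye-equivalent concentration) derives from comparing each well's 540 nm emission, under 480 nm excitation, with plate-resident fluorescein standards. Compounds were held in 100 mM Tris, pH 8.0, for 15 min at room temperature.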
Rhodamine fluor = rhodamine region autofluorescence; Rhodamine-region fluorescence, 547/598 nm, Tris buffer; stronger effect = higher value; max dye-equivalent concentration, M; hit rate 0.05% among 59,000; AID 594; in the data active = max dye-equivalent concentration above about 11 nM; inconclusive = between about 1.1 nM and that limit
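Compound fluorescence in 100 mM Tris, pH 8.0, read after 15 min at room temperature with 547 nm excitation and 598 nm emission. Output is dye-equivalent concentration from an on-plate rhodamine standard series.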
Resorufin fluor = compounds fluorescent in resorufin spectral region; hit rate 0.04% among 59,000; AID 588; Compound fluorescence, resorufin region 547/598 nm, buffer; stronger effect = higher value; max dye-equivalent concentration, M
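Compounds in 100 mM Tris buffer, pH 8.0, incubated 15 min at room temperature, then read with 547 nm excitation and 598 nm emission filters. Fluorescence was converted to dye-equivalent concentration using an on-plate six-point resorufin standard curve.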
Texas Red fluor = compounds fluorescent in Texas Red spectral region; hit rate 0.06% among 59,000; Compound fluorescence, Texas Red channel, 547/618 nm; stronger effect = higher value; max dye-equivalent concentration, M; in the data active = max dye-equivalent concentration above about 10 nM; inconclusive = between about 1.1 nM and that limit
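qHTS profiling of intrinsic compound fluorescence; 100 mM Tris pH 8.0; 15 min RT; ex 547 / em 618 nm; response expressed as Texas Red dye-equivalent concentration from six-point plate standard.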
A488 fluor = A488 region autofluorescence; compound autofluorescence, A488 spectral region, dye equivalency; Compound Type: qHTS ECL - MLSMR; max dye equivalency, M; hit rate 0.1% among 59,000; AID 591
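Autofluorescence read at ex 480/em 540 nm after 15 min RT in 100 mM Tris pH 8.0; compound signal normalized to A488 standard series on each plate, reported as dye-equivalent concentration at each test concentration.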
A647 autofl = compound fluoresces in the A647 spectral region. Compound fluorescence, A647 channel (570/671 nm), Tris buffer. AID 592. 59,000 tested, under 10 active. max dye-equivalent concentration, M;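 also: values scaled relative to a standard on each plate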
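Fluorescence read (570 nm ex, 671 nm em) after 15 min RT incubation of compounds in 100 mM Tris buffer, pH 8.0; values expressed as dye-equivalent concentration against a six-point A647 standard series on each plate.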
An asterisk follows results filed as active; i = inactive; ? = inconclusive. Shown are actives, neighbours in structure and some others; about 0.96% of the full set was active somewhere. Unless noted, no rule for the calls is given here.

SMILES	Fluorescein fluor	Rhodamine fluor	Resorufin fluor	Texas Red fluor	A488 fluor	A647 autofl
COc1ccc(CCNS(=O)(=O)c2ccc(C3CNC(=O)C3)cc2)cc1OC (configuration not stated)	i	i	i	i	i	3.2e-09
Nc1ncnc2c1ncn2[C@@H]1O[C@@H](CO)[C@H](O)[C@@H]1O	i	i	i	i	i	1.5e-09
O=C(c1ccc(N2C(=O)C3CC=C(Cl)CC3C2=O)cc1)N1CCCCC1 (configuration not stated)	i	i	i	i	i	4.5e-08
[O-][n+]1c(CN2CCCCC2)nc2cccc3c2c1-c1ccccc1-3	1.7e-08M*	i	i	i	i	5.2e-09
O=C1C[C@H]2OCC=C3CN4CC[C@@]5(C(=O)O)[C@H](N1)[C@H]2[C@H]3C[C@H]45	i	i	i	i	i	1e-09
CN1CCc2c(sc(/N=C/c3cccs3)c2C(N)=O)C1	1.1e-08M*	i	i	?	i	1.6e-09
O=C(CN1c2cccc3cccc(c23)S1(=O)=O)N1CCOCC1	3.7e-08M*	i	i	i	?	3.3e-08
N#Cc1c(/N=C/c2cccs2)sc2c1CCC2	?	i	i	i	i	2.5e-08
Cc1ccc2c(c1)c(C)c(C)n2CC(O)CN1CCOCC1 (configuration not stated)	1.4e-08M*	1.2e-08M*	?	6.4e-08M*	i	3.9e-08
O=c1c2ccccc2oc2cc(O)c([C@@H]3COC[C@@H](CO)[C@@H](O)[C@@H](O)[C@H]3O)c(O)c12	?	i	i	i	i	1.5e-08
O=C(NCc1ccccc1F)C1CCN(C(=O)NCc2ccccc2)CC1	i	i	i	i	i	1.5e-08
CCCn1c(=N)c(C(=O)NCc2ccc3c(c2)OCO3)cc2c(=O)n3cccc(C)c3nc21	1.4e-08M*	i	i	i	i	2.6e-09
N=c1c(C(=O)NCc2ccco2)cc2c(=O)n3ccccc3nc2n1Cc1ccc(Cl)cc1	?	i	i	?	i	3.2e-09
Cn1ccnc1Sc1nc2ccccc2nc1NS(=O)(=O)c1ccccc1	1.1e-08M*	i	i	i	i	1e-09
O=C(O)c1ccccc1C1=Nc2ccc(O)cc2Oc2cc(O)ccc21	1.7e-07M*	?	?	1.3e-08M*	?	3.6e-08
CCn1c(CSc2nccn2C)nc2cc(C(=O)O)ccc21	1.1e-08M*	1.7e-08M*	1.1e-08M*	2.7e-08M*	i	2.4e-08
NC(=O)c1cc2ccc(O)cc2oc1=NCc1ccccc1	2.7e-07M*	i	i	i	1.5e-08M*	1.3e-09
COC(=O)c1c(=O)n(O)c2ccc(OC)cc2[n+]1[O-]	3.6e-08M*	i	i	i	?	2e-09
N#CC(C(=O)NC1CCCCC1)c1nc2ccccc2nc1N1CCN(c2ccc(F)cc2)CC1 (configuration not stated)	3.5e-07M*	i	i	i	2e-08M*	3e-09
COc1ccc(NC(=O)N2CCC3(CC2)CCN(C(=O)c2ccncc2)CC3)cc1	i	i	i	i	i	1e-09
CCN=C(N)CSS(=O)(=O)O	i	i	i	i	i	2.2e-09
O=C(O)c1ccc2c(c1)NC(=O)C(N1CCCC1)S2 (configuration not stated)	1.1e-08M*	i	i	i	i	4.1e-08
CC(=O)[C@H]1[C@@H]2C(=O)N(c3cccc(Cl)c3)C(=O)[C@@H]2[C@H]2c3ccccc3C=CN21	1.8e-08M*	i	i	i	i	1e-09
CCOC(=O)C1=C(C(C)=O)C(c2cccnc2)C(C#N)=C(N)O1 (configuration not stated)	i	i	i	?	i	3e-08
CCCCNc1c(CN)cnc2cc(Cl)ccc12	?	i	i	i	i	1e-09
SMILES	Fluorescein fluor	Rhodamine fluor	Resorufin fluor	Texas Red fluor	A488 fluor	A647 autofl
CC[C@H](C)[C@@H]1O[C@]2(CC[C@@H]1C)C[C@H]1C[C@H](CC=C(C)[C@@H](O[C@H]3C[C@H](OC)[C@H](O[C@H]4C[C@H](OC)[C@H](O)[C@H](C)O4)[C@H](C)O3)[C@@H](C)C=CC=C3CO[C@@H]4[C@@H](O)C(C)=C[C@H](C(=O)O1)[C@@]34O)O2	i	i	i	i	i	1.2e-09
CC(C)(C)OC(=O)N1CC=C2C(C#N)=C(N)C(C#N)(C#N)[C@H](c3cccnc3)[C@H]2C1	?	i	i	i	i	7.7e-08
CC1C2C(c3ccccc3)N(C)C(=O)N(C)C2N(C)C(=O)N1C (configuration not stated)	1.5e-08M*	i	i	i	i	2.5e-09
Cc1cc(C)c(S(=O)(=O)N(CC(=O)N2CCOCC2)C2CCCCC2)c(C)c1	i	i	i	i	i	1e-09
COc1ccc(CNC(=O)c2cc3c(=O)n4ccccc4nc3n(Cc3cccnc3)c2=N)cc1	1.1e-07M*	i	i	i	?	4.1e-08
CC(C)(C)c1ccc(S(=O)(=O)/C=C\C#N)cc1	i	i	i	?	i	4.5e-09
O=C1C2CC=C(Cl)CC2C(=O)N1CCc1ccccc1 (configuration not stated)	2e-08M*	i	i	i	i	1e-09
CC(=O)c1c[nH]c2ccc(C)cc2c1=O	?	i	i	i	i	5.5e-09
CCCN1CC=C2C(C#N)=C(N)C(C#N)(C#N)C(c3cccc(OC)c3OC)C2C1 (configuration not stated)	5.3e-08M*	i	i	i	?	3.1e-09
N#C[C@@H]1[C@@H]2C(=O)N(c3ccc4c(c3)OCCO4)C(=O)[C@@H]2C2c3ccccc3C=CN21 (some centres not stated)	1.3e-08M*	?	?	?	i	3.9e-08
C[C@@]12CCC(=O)C=C1CC[C@H]1[C@H]3CC[C@](O)(C(=O)CO)[C@]3(C)CC[C@@H]12	?	i	i	i	i	5.5e-08
CCN(CC)c1ccc(C=N/C(C#N)=C(\N)C#N)cc1	5e-07M*	?	i	?	2.6e-08M*	2.2e-08
N=C1[C@@H](O)[C@]2(I)c3ccccc3N3C(=N)[C@H](O)[C@@H]4c5ccccc5N1[C@@H]4[C@@H]32	?	?	?	?	i	2.1e-08
C[N@@+]1(CC[N@@+]2(C)CCC[C@H]2c2cccnc2)CCC[C@@H]1c1cccnc1	i	i	i	i	i	2.5e-09
NC([N-]/N=C/c1ccccn1)=[S]=[Fe].O=S(=O)(O)O	?	i	i	i	i	2.6e-08
N#CC1=C(N)Oc2n[nH]c(-c3cccs3)c2C1c1ccco1 (configuration not stated)	1e-07M*	?	?	?	?	1e-09
O=C1CCN2C=Nc3cccc4ccc1c2c34	2.8e-06M*	i	i	i	1.5e-07M*	5.7e-09
CC1(C)S[C@@H]2[C@H](NC(=O)C(N)c3ccccc3)C(=O)N2[C@H]1C(=O)O (some centres not stated)	?	i	i	i	i	1e-09
CCOC(=O)c1c(C)oc2ccc(O)c(CN(C)C)c12	?	i	i	i	i	1.7e-08
